Results filed as inconclusive are left out. The source made the active and inactive calls. Unless noted, calls come from the whole dose curve; as a rule, active = well fitted curve in the direction sought with a large enough effect in the repeat runs; inconclusive = weak or mixed curves; inactive = no such curve, though single readings can be large; an effect the other way counts as inactive or inconclusive.
Assays:
[1] = qHTS RealTime-Glo MT Cell Viability Assay in HEK293 cells - 0 hour (AID 1224880); note: top concentration of the series differs between compounds; nearly all actives have a fitted effect of over 45% in size
Method in brief: (§1)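 600 cells/well were plated with the nonlytic NanoLuc/prosubstrate reagent, pre-incubated 5 h, then given 23 nL of compound in DMSO. Incubation at 37 C for 40 h, with luminescence from viable-cell-reduced substrate read repeatedly from 0 h.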

[2] = A CellTox Green Cytotoxicity Assay to monitor cytotoxicity in HEK293 cells - 32 hour (AID 1224881); note: nearly all actives have a fitted effect of over 40% in size
Method in brief: (§2)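 HEK293 cells, 600/well, were preincubated 5 hours and then exposed to compounds at 37 C for up to 40 hours. A cell-impermeant cyanine dye staining dead-cell DNA was read by fluorescence at 0, 8, 16, 24, 32 and 40 h time points.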

[3] = A CellTox Green Cytotoxicity Assay to monitor cytotoxicity in HepG2 cells - 0 hour (AID 1224882); note: nearly all actives have a fitted effect of over 35% in size
Method in brief: (§3)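 HepG2 cells, 600/well, preincubated 5 h with CellTox Green dye, then exposed to Tox21 compounds in DMSO at 37 C for up to 40 h. Dead-cell DNA fluorescence read at the indicated time point.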

[4] = A CellTox Green Cytotoxicity Assay to monitor cytotoxicity in HEK293 cells - 8 hour (AID 1224884); note: nearly all actives have a fitted effect of over 35% in size
Method in brief: as §2

[5] = qHTS RealTime-Glo MT Cell Viability Assay in HepG2 cells - 16 hour (AID 1224885); note: nearly all actives have a fitted effect of over 50% in size
Method in brief: (§4)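 Compound treatment began 5 h after plating HepG2 cells (600/well) with NanoLuc luciferase and prosubstrate. Plates stayed at 37 C for 40 h; luminescence was captured at six time points, 0 h through 40 h.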

[6] = qHTS RealTime-Glo MT Cell Viability Assay in HEK293 cells - 24 hour (AID 1224886); note: top concentration of the series differs between compounds; nearly all actives have a fitted effect of over 50% in size
Method in brief: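 Quantitative high-throughput screen of the Tox21 10K library in HEK293: cells and RealTime-Glo reagents plated together, compound added at 5 h, luminescence monitored through 40 h at 37 C.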

[7] = A CellTox Green Cytotoxicity Assay to monitor cytotoxicity in HEK293 cells - 16 hour (AID 1224888); note: nearly all actives have a fitted effect of over 35% in size
Method in brief: as §2

[8] = qHTS RealTime-Glo MT Cell Viability Assay in HepG2 cells - 0 hour (AID 1224889); note: nearly all actives have a fitted effect of over 50% in size
Method in brief: as §4

[9] = A CellTox Green Cytotoxicity Assay to monitor cytotoxicity in HepG2 cells - 8 hour (AID 1224890); note: nearly all actives have a fitted effect of over 45% in size
Method in brief: as §3

[10] = qHTS assay to identify small molecule antagonists of the estrogen receptor alpha (ER-alpha) signaling pathway using the BG1 cell line in the presence of 0.1 nM 17-beta-estradiol - cell viability counter screen (AID 1259241); note: nearly all actives have a fitted effect of over 40% in size
Method in brief: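 Estradiol-stimulated (0.1 nM) VM7Luc4E2 cells exposed to compounds 22 hr; viability measured by fluorescence of cleaved CellTiter-Fluor substrate after 30 min.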

[11] = qHTS assay to identify small molecule antagonists of the androgen receptor (AR) signaling pathway using the MDA cell line in the presence of 0.5 nM R1881 - cell viability counter screen (AID 1259242); note: nearly all actives have a fitted effect of over 45% in size
Method in brief: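 MDA-kb2 cells (MMTV-luciferase, AR/GR responsive) were treated with compounds plus 0.5 nM R1881 (final) for 16 hr at 37C, 0% CO2. Viability was then read in the same wells as live-cell protease fluorescence (CellTiter-Fluor, 30 min).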

[12] = biological target: Estrogen receptor (Homo sapiens) (UniProt P03372); test: qHTS assay to identify small molecule antagonists of the estrogen receptor alpha (ER-alpha) signaling pathway using the BG1 cell line in the presence of 0.1 nM 17-beta-estradiol (AID 1259244); note: nearly all actives have a fitted effect of over 50% in size
Sequence of Estrogen receptor (Homo sapiens) (P03372 whole entry, looked up): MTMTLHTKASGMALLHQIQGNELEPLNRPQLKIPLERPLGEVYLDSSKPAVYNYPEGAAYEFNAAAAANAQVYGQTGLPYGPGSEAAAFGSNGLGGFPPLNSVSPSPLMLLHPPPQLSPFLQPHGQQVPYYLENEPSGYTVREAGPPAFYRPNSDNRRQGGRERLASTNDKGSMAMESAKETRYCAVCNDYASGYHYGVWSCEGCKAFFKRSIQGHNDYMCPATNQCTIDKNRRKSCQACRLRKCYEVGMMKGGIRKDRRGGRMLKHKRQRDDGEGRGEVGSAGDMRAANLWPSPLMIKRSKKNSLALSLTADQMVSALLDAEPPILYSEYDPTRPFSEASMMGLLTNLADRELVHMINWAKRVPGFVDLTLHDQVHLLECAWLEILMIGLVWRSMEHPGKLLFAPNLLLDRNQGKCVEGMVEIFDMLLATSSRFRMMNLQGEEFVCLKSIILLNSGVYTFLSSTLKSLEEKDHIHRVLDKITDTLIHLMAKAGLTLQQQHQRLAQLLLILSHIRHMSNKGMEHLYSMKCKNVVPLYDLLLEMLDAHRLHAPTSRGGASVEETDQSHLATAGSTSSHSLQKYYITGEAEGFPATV
Method in brief: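 VM7Luc4E2 cells (endogenous full-length ER-alpha, 4×ERE-luciferase), kept 5 days in phenol red-free, charcoal-stripped FBS medium; 4,000 cells/well. Compounds added with 0.1 nM (final) 17beta-estradiol, 22 hr at 37C; luminescence read with ONE-Glo after 30 min.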

[13] = qHTS assay to identify small molecule HDAC inhibitors (AID 1259364); note: top concentration of the series differs between compounds; nearly all actives have a fitted effect of over 45% in size
Method in brief: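 Wild-type HCT-116 cells, plated overnight at 37 C, exposed to compounds 2 hr at 37 C; luminogenic HDAC-Glo substrate then added 30 min at room temperature. Luminescence reports relative endogenous class I/II HDAC activity.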

[14] = qHTS assay to identify small molecule HDAC inhibitors - cell viability counter screen (AID 1259365)
Method in brief: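 After overnight seeding at 1,500 cells per well, wild-type HCT-116 cultures took up compounds in DMSO for 2hr at 37 C. Viable cell content came from luminescence with CellTiter-Glo.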

[15] = qHTS assay to identify small molecule agonists of the sonic hedgehog signaling (Shh) pathway - cell viability counter screen (AID 1259366); note: nearly all actives have a fitted effect of over 50% in size
Method in brief: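 Same-well cytotoxicity read. Gli1-Luc reporter 3T3 cells; compounds 24hr, 37C/5% CO2; CellTiter-Fluor fluorescence.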

[16] = qHTS assay to identify small molecule antagonists of the sonic hedgehog signaling (Shh) pathway - cell viability counter screen (AID 1259367); note: nearly all actives have a fitted effect of over 55% in size
Method in brief: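 Using CellTiter-Fluor, viability of Gli1-Luc reporter 3T3 cells is read by fluorescence in the wells used for the Shh luciferase assay. Treatment lasts 23 hr with conditioned medium, then reagent 1 hr at 37C.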

[17] = qHTS RealTime-Glo MT Cell Viability Assay in HEK293 cells - 8 hour (AID 1224887)
Method in brief: as §1

[18] = biological target: Androgen receptor (Homo sapiens) (UniProt P10275); test: qHTS assay to identify small molecule antagonists of the androgen receptor (AR) signaling pathway using the MDA cell line in the presence of 0.5 nM R1881 (AID 1259243); note: nearly all actives have a fitted effect of over 50% in size
Sequence of Androgen receptor (Homo sapiens) (P10275 whole entry, looked up): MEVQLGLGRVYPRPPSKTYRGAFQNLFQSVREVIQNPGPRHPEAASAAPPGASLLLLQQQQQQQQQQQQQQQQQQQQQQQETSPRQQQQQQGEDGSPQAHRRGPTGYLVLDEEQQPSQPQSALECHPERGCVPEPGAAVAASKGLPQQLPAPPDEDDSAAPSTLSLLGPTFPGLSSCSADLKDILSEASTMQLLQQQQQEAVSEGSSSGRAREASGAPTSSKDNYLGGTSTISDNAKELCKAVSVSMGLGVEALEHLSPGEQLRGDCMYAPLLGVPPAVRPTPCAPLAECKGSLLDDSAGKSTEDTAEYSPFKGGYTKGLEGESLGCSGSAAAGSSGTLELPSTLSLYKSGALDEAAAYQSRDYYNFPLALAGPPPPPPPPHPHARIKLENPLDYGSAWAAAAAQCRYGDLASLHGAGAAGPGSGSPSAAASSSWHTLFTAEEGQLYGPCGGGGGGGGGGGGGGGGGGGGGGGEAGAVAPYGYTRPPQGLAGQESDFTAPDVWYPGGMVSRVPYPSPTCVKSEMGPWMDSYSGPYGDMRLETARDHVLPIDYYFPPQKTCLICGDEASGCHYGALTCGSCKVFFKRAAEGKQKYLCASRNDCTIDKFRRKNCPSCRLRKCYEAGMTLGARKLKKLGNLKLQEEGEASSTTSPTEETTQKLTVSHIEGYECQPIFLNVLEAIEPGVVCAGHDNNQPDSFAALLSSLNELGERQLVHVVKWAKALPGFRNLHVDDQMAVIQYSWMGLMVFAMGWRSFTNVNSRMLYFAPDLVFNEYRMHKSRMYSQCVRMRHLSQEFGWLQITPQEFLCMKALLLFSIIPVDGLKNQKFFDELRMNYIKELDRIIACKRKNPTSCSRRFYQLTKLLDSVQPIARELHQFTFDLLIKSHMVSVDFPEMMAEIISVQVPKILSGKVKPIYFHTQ
Method in brief: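 MDA-kb2 cells (MMTV-luciferase, responsive to AR and GR) at 3,000/well, rested 5 h at 37C, 0% CO2, then given compounds plus 0.5 nM R1881 (final) for 16 hr. Luciferase read with ONE-Glo after 30 min at room temperature.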

[19] = A CellTox Green Cytotoxicity Assay to monitor cytotoxicity in HepG2 cells - 32 hour (AID 1224883); note: nearly all actives have a fitted effect of over 50% in size
Method in brief: as §3

[20] = qHTS assay to identify small molecule phospholipidosis (PLD) inducers (AID 1259344; active = well fitted curve in the direction sought with a large enough effect; an effect the other way counts as inactive or inconclusive)
Method in brief: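 Fluorescent phospholipid staining (LipidTOX Red) measured by automated microscopy in fixed HepG2 cells after 24 h treatment; nuclei counterstained with Hoechst 33342; amiodarone as reference inducer.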

Measured: Potency

COc1ccccc1OC
not listed: [17] | [18] | [19] | [20]
inactive: all other assays above

COc1ccc(C=O)cc1O
not listed: [4] | [13] | [19] | [20]
inactive: all other assays above

O=C(NC(=O)c1c(F)cccc1F)Nc1cc(Cl)c(F)c(Cl)c1F
not listed: [10] | [13] | [18] | [19] | [20]
inactive: all other assays above

O=C1CCCCC1Cl (centres undefined)
not listed: [6] | [10] | [12] | [18] | [19] | [20]
inactive: all other assays above

Cl/C=C/CCl
not listed: [12] | [18] | [19] | [20]
inactive: all other assays above

C#CCOC(=O)/C=C(C)/C=C/CC(C)CCCC(C)C (centres undefined)
not listed: [3] | [18] | [20]
inactive: all other assays above

CCOC(=O)c1ncn2c1CN(C)C(=O)c1c(I)cccc1-2
not listed: [6] | [12] | [18] | [19]
inactive: all other assays above

CC[C@@H](CO)NC(=O)[C@@H]1C=C2c3cccc4[nH]cc(c34)C[C@H]2N(C)C1
not listed: [3]
inactive: all other assays above
